Data: PubChem BioAssay (NCATS)
Inconclusive results are not listed. Where a call stands in place of a potency, no number is given. The source made the active and inactive calls. Calls come from the whole dose curve; as a rule, active = well fitted curve in the direction sought with a large enough effect in the repeat runs; inconclusive = weak or mixed curves; inactive = no such curve, though single readings can be large; an effect the other way counts as inactive or inconclusive.

molecular target: Cytochrome P450 2D6 (Homo sapiens) (UniProt P10635); assay: Cytochrome P450 family 2 subfamily D member 6 (CYP2D6) small molecule antagonists: luciferase biochemical (cell-free) qHTS assay (AID 1645840); details: P450-Glo CYP2D6 enzyme, luciferin luminescence, 1 h; series mostly up to 57.4 µM
Sequence (P10635 whole entry, looked up): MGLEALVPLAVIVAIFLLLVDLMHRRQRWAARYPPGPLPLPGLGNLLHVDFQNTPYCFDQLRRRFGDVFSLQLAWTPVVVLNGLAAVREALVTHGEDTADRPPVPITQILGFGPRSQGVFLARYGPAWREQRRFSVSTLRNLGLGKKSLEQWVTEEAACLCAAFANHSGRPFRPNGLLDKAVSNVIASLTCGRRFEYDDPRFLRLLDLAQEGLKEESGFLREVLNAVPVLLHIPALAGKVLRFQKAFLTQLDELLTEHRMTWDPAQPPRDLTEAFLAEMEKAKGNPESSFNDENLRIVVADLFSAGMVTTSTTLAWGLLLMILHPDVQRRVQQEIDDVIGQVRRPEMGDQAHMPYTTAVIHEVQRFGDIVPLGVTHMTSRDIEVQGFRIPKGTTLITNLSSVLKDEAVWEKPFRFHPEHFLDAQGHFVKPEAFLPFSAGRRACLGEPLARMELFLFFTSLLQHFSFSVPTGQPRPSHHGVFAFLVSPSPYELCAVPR
Procedure, shortened: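 P450-Glo luminescent screen: recombinant CYP2D6 enzyme–proluciferin substrate mix preincubated with compound 10 min at room temperature, then NADPH regeneration added for 1 h at room temperature. Detection reagent added for 20 min; luciferin light read as relative luminescence units.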
Note: nearly all actives have a fitted effect of over 55% in size.
Potency is the fitted concentration of half-maximal effect.

Row | SMILES | Potency | activity change, negative = inhibition
1 | COC(=O)CCc1ccc(OCC(O)CNC(C)C)cc1 (configuration not stated) | inactive | –
2 | Cc1cc(=O)n(-c2ccccc2)n1C | inactive | –
3 | Cc1c(F)c(N2CCNC(C)C2)cc2c1c(=O)c(C(=O)O)cn2C1CC1 (configuration not stated) | inactive | –
4 | C=CCc1ccc(O)c(OC)c1 | inactive | –
5 | Nc1ccn([C@@H]2O[C@H](CO)[C@@H](O)C2(F)F)c(=O)n1 | inactive | –
6 | CC1(C)O[C@@H]2[C@@H](CO[C@@]3(COS(N)(=O)=O)OC(C)(C)O[C@@H]23)O1 | inactive | –
7 | O=C(O)CNC(=O)c1ccccc1 | inactive | –
8 | Cc1c(C(N)=O)cc([N+](=O)[O-])cc1[N+](=O)[O-] | inactive | –
9 | CCC(C(=O)OCCN(CC)CC)c1ccccc1 (configuration not stated) | 3.09 µM (active) | –
10 | CCCCN1CCCC1C(=O)Nc1c(C)cc(C)cc1C (configuration not stated) | 3.89 µM (active) | –
11 | CCCCC(=O)O[C@]1(C(=O)CO)CC[C@H]2[C@@H]3CCC4=CC(=O)CC[C@]4(C)[C@H]3[C@@H](O)C[C@@]21C | inactive | –
12 | CCn1cc(C(=O)O)c(=O)c2cnc(N3CCCC3)nc21 | – | -1.21% [at 11.5 µM] (inactive)
13 | Nc1ccc(C(=O)O)cc1 | inactive | –
14 | Cc1c(C(C)C)c(=O)n(-c2ccccc2)n1C | inactive | –
15 | COc1c2occc2c(OC)c2c(=O)cc(C)oc12 | 15.5 µM (active) | –

molecular target: Cytochrome P450 2C9 (Homo sapiens) (UniProt P11712); assay: Cytochrome P450 family 2 subfamily C member 9 (CYP2C9) small molecule antagonists: luciferase biochemical (cell-free) qHTS assay (AID 1645842); details: P450-Glo CYP2C9 enzyme assay, luciferin luminescence; series mostly up to 57.4 µM
Sequence (P11712 whole entry, looked up): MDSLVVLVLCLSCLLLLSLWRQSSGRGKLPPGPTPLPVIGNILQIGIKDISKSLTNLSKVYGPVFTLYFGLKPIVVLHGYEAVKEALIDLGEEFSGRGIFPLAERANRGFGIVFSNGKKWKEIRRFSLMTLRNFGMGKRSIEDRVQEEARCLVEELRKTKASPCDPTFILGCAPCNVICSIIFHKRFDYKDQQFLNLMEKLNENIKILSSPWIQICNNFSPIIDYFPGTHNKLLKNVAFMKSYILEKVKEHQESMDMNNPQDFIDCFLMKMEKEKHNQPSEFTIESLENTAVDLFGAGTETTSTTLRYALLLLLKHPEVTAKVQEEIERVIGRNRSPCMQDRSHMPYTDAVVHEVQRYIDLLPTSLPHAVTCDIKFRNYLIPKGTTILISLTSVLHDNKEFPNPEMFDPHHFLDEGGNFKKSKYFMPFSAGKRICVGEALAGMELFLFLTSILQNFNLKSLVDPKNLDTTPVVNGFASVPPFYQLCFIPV
Procedure, shortened: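 Luminescence, after 20 min with luciferin detection reagent, reflected CYP2C9 turnover during a 1 h NADPH-driven reaction at 37C. Enzyme-substrate mix contained 0.4% bovine serum albumin and was preincubated with compound 10 min at room temperature.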

Row | SMILES | Potency | activity change, negative = inhibition
16 | C[C@H](CCC(=O)O)[C@H]1CC[C@H]2[C@@H]3C(=O)C[C@@H]4CC(=O)CC[C@]4(C)[C@H]3CC(=O)[C@]12C | inactive | –
17 | CC(=O)CC(c1ccc([N+](=O)[O-])cc1)c1c(O)c2ccccc2oc1=O (configuration not stated) | 2.19 µM (active) | –
18 | CCCCC1=NC2(CCCC2)C(=O)N1Cc1ccc(-c2ccccc2-c2nn[nH]n2)cc1 | 17.4 µM (active) | –
19 | C[C@]12C=CC(=O)C=C1CC[C@@H]1[C@@H]2[C@@H](O)C[C@@]2(C)[C@H]1CC[C@]2(O)C(=O)CO | inactive | –
20 | CCCN1CCCC[C@H]1C(=O)Nc1c(C)cccc1C | inactive | –
21 | Cc1cc2c(cc1CC(=O)c1sccc1S(=O)(=O)Nc1onc(C)c1Cl)OCO2 | 3.09 µM (active) | –
22 | Cc1ccc(C(=O)C(C)CN2CCCCC2)cc1 (configuration not stated) | inactive | –
23 | N[C@@H](CCC(=O)N[C@@H](CS)C(=O)NCC(=O)O)C(=O)O | inactive | –
24 | CCN(CC)C(=O)N1CCN(C)CC1 | inactive | –
25 | c1ccc(CNCCNCc2ccccc2)cc1 | inactive | –
26 | COC(=O)CCc1ccc(OCC(O)CNC(C)C)cc1 (configuration not stated) | inactive | –
27 | Cc1c(F)c(N2CCNC(C)C2)cc2c1c(=O)c(C(=O)O)cn2C1CC1 (configuration not stated) | inactive | –
28 | Nc1ccn([C@@H]2O[C@H](CO)[C@@H](O)C2(F)F)c(=O)n1 | inactive | –
29 | CC1(C)O[C@@H]2[C@@H](CO[C@@]3(COS(N)(=O)=O)OC(C)(C)O[C@@H]23)O1 | inactive | –
30 | O=C(O)CNC(=O)c1ccccc1 | inactive | –
31 | Cc1c(C(N)=O)cc([N+](=O)[O-])cc1[N+](=O)[O-] | inactive | –
32 | CCC(C(=O)OCCN(CC)CC)c1ccccc1 (configuration not stated) | inactive | –
33 | CCCCN1CCCC1C(=O)Nc1c(C)cc(C)cc1C (configuration not stated) | inactive | –
34 | CCn1cc(C(=O)O)c(=O)c2cnc(N3CCCC3)nc21 | – | -2.8% [at 11.5 µM] (inactive)
35 | Nc1ccc(C(=O)O)cc1 | inactive | –
36 | Cc1c(C(C)C)c(=O)n(-c2ccccc2)n1C | inactive | –
37 | COc1c2occc2c(OC)c2c(=O)cc(C)oc12 | 11 µM (active) | –
